Results published in the supplement of paper PMC6555819.

tested on: FXR:RXRa (NR concentration 270 nM, RXRa partner concentration 90 nM); assay: PBM binding z-score (relative to random genomic background probes); higher = stronger binding; sequences stand for … in GC…GCGATTGACAGCGTAGAATGAAGG
Method in brief: (§1)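 Scanned fluorescence from custom Agilent 4×180K protein-binding microarrays was regression-normalized. Binding z-scores use random background probes as reference. Ligand-free nuclear receptor dimers were incubated on the arrays for 1 h and detected with antibodies against each partner (one per run).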

Sequence	PBM binding z-score
CCATGTAGGTTAAGGGGGTCATTCAGTTTGAAAG	4.98
TCGATTAGGTTACGGGGGCATTCAGGGATGAAGA	3.28
CCGAGTAGGTTACGAGGGGGCATTCTGTGCGAAT	2.88
TCGACTAGGTTACGGGGGCATTCAGGGATGAAGA	2.94
TCGAGTACGTTACGGGGGCATTCAGGGATGAAGA	2.24
TTGAGTAGGTTACGGGGGCATTCAGGGATGAAGA	3.06
TCGAGTAGGTTCCGGGGGCATTCAGGGATGAAGA	2.36
CCGGGTAGGTTACGAGGGGGCATTCAGTGCGAAT	2.48
CTATGTAGGTTAAGGGGGTCACTCAGTTTGAAAG	4.57
CTATGTAGGTTAAGGGGGTCATTCTGTTTGAAAG	4.82
CTATGTAAGTTAAGGGGGTCATTCAGTTTGAAAG	4.5
CTATGCAGGTTAAGGGGGTCATTCAGTTTGAAAG	5.02
CCGAGTAGGTTACGAGGGGGTATTCAGTGCGAAT	1.23
TCGAGGAGGTTACGGGGGCATTCAGGGATGAAGA	5
CTATGTAGGTTGAGGGGGTCATTCAGTTTGAAAG	4.59
CCGAGTAGGTTACAAGGGGGCATTCAGTGCGAAT	2.05
CTACGTAGGTTAAGGGGGTCATTCAGTTTGAAAG	5.02
CCGAGTAGGTTACGAGGCGGCATTCAGTGCGAAT	-0.0338
CCGAGTAGGTTATGAGGGGGCATTCAGTGCGAAT	3.13
TCGAGTCGGTTACGGGGGCATTCAGGGATGAAGA	1.7

Sequence	PBM binding z-score
TCGAGTAGGTTACGGGGGGATTCAGGGATGAAGA	2.95
CCGAGTAGGTTACGATGGGGCATTCAGTGCGAAT	0.181
TCGAGTAGGTTACCGGGGCATTCAGGGATGAAGA	0.549
TCGAGTAGGTTACGGGGGCAGTCAGGGATGAAGA	2.28
TCGAGTAGGTTGCGGGGGCATTCAGGGATGAAGA	2.84
CTATGTAGGTTAAGGGGGTCGTTCAGTTTGAAAG	2.32
CCGAGTGGGTTACGAGGGGGCATTCAGTGCGAAT	2.73
CTATTTAGGTTAAGGGGGTCATTCAGTTTGAAAG	4.85
CCGAGTAGGTTACGAAGGGGCATTCAGTGCGAAT	0.672
TCGAGTAGGTTACGGGGGCATTCCGGGATGAAGA	2.68
TCGAGTAGGTTAAGGGGGCATTCAGGGATGAAGA	2.95
CTATATAGGTTAAGGGGGTCATTCAGTTTGAAAG	6.35
CTATGTAGGTTAAGGGGGGCATTCAGTTTGAAAG	3.22
CCGAGTAGGTTAGGAGGGGGCATTCAGTGCGAAT	2.47
TCGAGTAGGCTACGGGGGCATTCAGGGATGAAGA	1.68
CTATGTAGGGTAAGGGGGTCATTCAGTTTGAAAG	5.03
CTATGTAGGTTATGGGGGTCATTCAGTTTGAAAG	5.57
CTGTGTAGGTTAAGGGGGTCATTCAGTTTGAAAG	5.15
CCGAGTTGGTTACGAGGGGGCATTCAGTGCGAAT	1.35

tested on: LXRa:RXRa (NR concentration 270 nM, RXRa partner concentration 90 nM); assay: as above
Method in brief: as §1

Sequence	PBM binding z-score
CCATGTAGGTTAAGGGGGTCATTCAGTTTGAAAG	4.71
TCGATTAGGTTACGGGGGCATTCAGGGATGAAGA	3.73
CCGAGTAGGTTACGAGGGGGCATTCTGTGCGAAT	7.2
TCGACTAGGTTACGGGGGCATTCAGGGATGAAGA	2.96
TCGAGTACGTTACGGGGGCATTCAGGGATGAAGA	1.79
TTGAGTAGGTTACGGGGGCATTCAGGGATGAAGA	3.3
TCGAGTAGGTTCCGGGGGCATTCAGGGATGAAGA	1.8
CCGGGTAGGTTACGAGGGGGCATTCAGTGCGAAT	7.2
CTATGTAGGTTAAGGGGGTCACTCAGTTTGAAAG	4.36
CTATGTAGGTTAAGGGGGTCATTCTGTTTGAAAG	4.99
CTATGTAAGTTAAGGGGGTCATTCAGTTTGAAAG	4.34
CTATGCAGGTTAAGGGGGTCATTCAGTTTGAAAG	5.01
CCGAGTAGGTTACGAGGGGGTATTCAGTGCGAAT	5.34
TCGAGGAGGTTACGGGGGCATTCAGGGATGAAGA	3.99
CTATGTAGGTTGAGGGGGTCATTCAGTTTGAAAG	4.82
CCGAGTAGGTTACAAGGGGGCATTCAGTGCGAAT	7.37
CTACGTAGGTTAAGGGGGTCATTCAGTTTGAAAG	5.26
CCGAGTAGGTTACGAGGCGGCATTCAGTGCGAAT	0.596
CCGAGTAGGTTATGAGGGGGCATTCAGTGCGAAT	6.86
TCGAGTCGGTTACGGGGGCATTCAGGGATGAAGA	1.82

Sequence	PBM binding z-score
TCGAGTAGGTTACGGGGGGATTCAGGGATGAAGA	2.87
CCGAGTAGGTTACGATGGGGCATTCAGTGCGAAT	6.63
TCGAGTAGGTTACCGGGGCATTCAGGGATGAAGA	0.561
TCGAGTAGGTTACGGGGGCAGTCAGGGATGAAGA	2.27
TCGAGTAGGTTGCGGGGGCATTCAGGGATGAAGA	2.17
CTATGTAGGTTAAGGGGGTCGTTCAGTTTGAAAG	2.72
CCGAGTGGGTTACGAGGGGGCATTCAGTGCGAAT	6.93
CTATTTAGGTTAAGGGGGTCATTCAGTTTGAAAG	4.88
CCGAGTAGGTTACGAAGGGGCATTCAGTGCGAAT	6.11
TCGAGTAGGTTACGGGGGCATTCCGGGATGAAGA	2.91
TCGAGTAGGTTAAGGGGGCATTCAGGGATGAAGA	2.79
CTATATAGGTTAAGGGGGTCATTCAGTTTGAAAG	5.57
CTATGTAGGTTAAGGGGGGCATTCAGTTTGAAAG	3.64
CCGAGTAGGTTAGGAGGGGGCATTCAGTGCGAAT	4.27
TCGAGTAGGCTACGGGGGCATTCAGGGATGAAGA	1.1
CTATGTAGGGTAAGGGGGTCATTCAGTTTGAAAG	4.71
CTATGTAGGTTATGGGGGTCATTCAGTTTGAAAG	5.53
CTGTGTAGGTTAAGGGGGTCATTCAGTTTGAAAG	4.93
CCGAGTTGGTTACGAGGGGGCATTCAGTGCGAAT	3.69
